Experimental data: PubChem BioAssay (NCATS)
Results filed as inconclusive are left out. The source made the active and inactive calls. Calls come from the whole dose curve.

Assay: Cytotoxicity counterscreen for inhibitors of SARS-CoV-2 cell entry (AID 1645845); note: nearly all actives have a fitted effect of over 50% in size
Conditions: cell viability (SARS-CoV-2 entry assay cells); series mostly up to 57.1 µM; activity change, negative = cytotoxicity: at the top concentration
How it was run: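 Expi293F/hACE2 cells seeded overnight; cpd pin-transferred in DMSO, 1 h preincubation, + media, 48 h 37 C 5% CO2; ATPLite 1step luminescence; normalized to cells and no cells.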
% is set by controls: 0 for no effect and ±100 for the full control effect; potency is the fitted concentration of half-maximal effect.

SMILES	activity change, negative = cytotoxicity	outcome	Potency
CC(C)NC(=O)N1CC[C@H](N=C2Nc3cc(F)ccc3N(CC(F)F)c3ccc(Cl)cc32)C1	-6.46% [at 19 µM] (inactive)		
Cn1ncnc1[C@H]1c2n[nH]c(=O)c3cc(F)cc(c23)N[C@@H]1c1ccc(F)cc1	-31.4% (inactive)		
CC(C)N(CCCNC(=O)Nc1ccc(C(C)(C)C)cc1)C[C@H]1O[C@@H](n2ccc3c(N)ncnc32)[C@H](O)[C@@H]1O	-0.287% (inactive)		
CO[C@H]1/C=C/O[C@@]2(C)Oc3c(C)c(O)c4c(O)c(c(/C=N\N5CCN(C6CCCC6)CC5)c(O)c4c3C2=O)NC(=O)/C(C)=C\C=C\[C@H](C)[C@H](O)[C@@H](C)[C@@H](O)[C@@H](C)[C@H](OC(C)=O)[C@@H]1C	-17.9% (inactive)		
NS(=O)(=O)c1ccc(NC(=S)N2CCN(C/C=C/c3ccccc3)CC2)cc1	-24.4% (inactive)		
Cc1ccc(NS(=O)(=O)c2ccc3c(c2)C2C=CCC2C(c2ccc(C(=O)O)cc2)N3)cc1C (stereo not given)		inactive	
CN(C)N(C)C(=O)[C@@]1(Cc2ccccc2)CCCN(C(=O)[C@@H](Cc2c[nH]c3ccccc23)NC(=O)C(C)(C)N)C1		inactive	
C/C=C/C[C@@H](C)C(=O)[C@H]1C(=O)N[C@@H](C(C)C)C(=O)N(C)CC(=O)N(C)[C@@H](CC(C)C)C(=O)N[C@@H](C(C)C)C(=O)N(C)[C@@H](CC(C)C)C(=O)N[C@@H](C)C(=O)N[C@H](C)C(=O)N(C)[C@@H](CC(C)C)C(=O)N(C)[C@@H](CC(C)C)C(=O)N(C)[C@@H](C(C)C)C(=O)N1C	-8.46% [at 27.1 µM] (inactive)		
C[C@@H](Nc1ncnc2[nH]c(-c3ccc(O)cc3)cc12)c1ccccc1	3.13% (inactive)		
CCn1nc(C2CCN(C(=O)CCO)CC2)nc1-c1cnc(N)c(-c2nnc(C(C)(C)C)o2)n1	-10.2% (inactive)		
CN1CCN(CCCNc2ncc(Cl)c(-c3cc4c(C(=O)NC5CC5)cccc4s3)n2)CC1	-3.18% (inactive)		
CCC(=O)N1CCOc2c(cc(-c3cc(OC)cc(OC)c3)cc2C(=O)N[C@H]2CCCN(C)C2)C1		inactive	
Cc1cc(C)cc(Oc2ccc(CNC(=O)[C@H](C)N)cc2C)c1		inactive	
CN1CCN(c2nc(C3=C(c4c[nH]c5ccccc45)C(=O)NC3=O)c3ccccc3n2)CC1		inactive	
COc1cc(=C2C=c3ccccc3=N2)[nH]/c1=C/c1[nH]c(C)cc1C			10 µM (active)
Cc1cc(-n2c(=O)ccc3cnc4[nH]ccc4c32)ccc1F		inactive	
CCN(C(=O)c1ccccc1OC)c1cc2c(cc1N1CCNC[C@H]1C)n(C)c(=O)n2C		inactive	
CN1C(=O)N(c2cc(Cl)cc(Cl)c2)C(=O)[C@]12CN(Cc1cc(C(=O)O)cs1)C[C@H]2c1ccc(C#N)cc1	-2.41% (inactive)		
CC#CC(=O)N1CCC[C@H]1c1nc(-c2ccc(C(=O)Nc3ccccn3)cc2)c2c(N)nccn12	2.05% [at 27.1 µM] (inactive)		
Cn1cc(/C=C/C(=O)c2cccc(F)c2)cc1/C=C/C(=O)NO		inactive	

SMILES	activity change, negative = cytotoxicity	outcome	Potency
Cn1nccc1Nc1nccc(-c2cc3c(s2)C(C)(C)N(CCN2CCOCC2)C3=O)n1		inactive	
O=C(Nc1nccs1)C(c1cc(F)ccc1O)N1Cc2ccccc2C1=O (stereo not given)	3.17% (inactive)		
C=C[C@H]1CN2CCC1C[C@@H]2C(O)c1ccnc2ccc(OC)cc12 (stereo not given in full)		inactive	
NC(=O)c1cnc2[nH]ccc2c1NC1C2CC3C[C@H]1CC(O)(C3)C2 (stereo not given in full)	-11% (inactive)		
C[C@H](NC(=O)c1c(N)nn2cccnc12)c1cc2cccc(C#Cc3cnn(C)c3)c2c(=O)n1-c1ccccc1		inactive [at 27.1 µM]	
NC1=N[C@@]2(c3cc(NC(=O)c4ccc(F)cn4)ccc3F)COC[C@H]2CS1		inactive	
CNS(=O)(=O)c1ccc2c(c1)/C(=C/c1[nH]c3c(c1CCCN1CCN(C)CC1)CCCC3)C(=O)N2		inactive	
CNc1nc(-c2ccc3c(N)n[nH]c3c2)cc(N2C[C@@H](C(=O)NC3CCCCC3)CC[C@H]2C)n1	0.975% (inactive)		
CNC(=O)[C@H](Cc1c[nH]c2ccccc12)NC(=O)[C@@H](CC(=O)NO)CC(C)C		inactive	
CC(C)C[C@H](CO)Nc1nc(S[C@@H](C)c2ccccc2)nc2nc(N)sc12			31.6 µM (active)
CNC(=O)c1cc(Oc2ccc3nc(N[C@@H]4CCCC[C@H]4O)sc3c2)ccn1	-49.9% (inactive)		
CN(C)c1cc(NC(=O)CNC(C)(C)C)c(O)c2c1C[C@H]1C[C@H]3[C@H](N(C)C)C(=O)C(C(N)=O)=C(O)[C@]3(O)C(=O)C1=C2O	-0.326% (inactive)		
COc1cc2c3c(n(CCCN4CCOCC4)c(=O)c2cc1OC)-c1cc2c(cc1C3=O)OCO2	-29.9% (inactive)		
COc1cc(-c2cn(C)c(=O)c3cnccc23)cc(OC)c1CN(C)C		inactive	
Cc1ccc(-c2nn(C(C)(C)CNC(=O)c3ccncc3)c3ncnc(N)c23)cc1	-7.22% (inactive)		
CN1CCN(c2ccc(Nc3ncc4cc(C#N)c(=O)n(C5CCCC5)c4n3)cc2)CC1		inactive	
CS(=O)(=O)c1ccc([C@@H](CC2CCCC2)C(=O)Nc2nccs2)cc1	-17.5% (inactive)		
Cc1ccc(NC(=O)Nc2cc(C(F)(F)F)ccc2F)cc1Nc1ccc2c(c1)NC(=O)/C2=C\c1ccc[nH]1	-5.4% (inactive)		
CCc1cccc2c3c([nH]c12)[C@@](CC)(CC(=O)O)OCC3	2.77% (inactive)		
CCCC1(CCC)CCC2(CCN(CCCN(CC)CC)C2)CC1			7.08 µM (active)
